Inconclusive results are not listed. The source made the active and inactive calls. The call rests on the fitted dose curve; in most records, active means well fitted inhibition curve with a large enough effect; inconclusive means small, poorly fitted or top-dose-only effect; inactive means flat fitted curve, though single readings scatter.
Each compound was assayed on HEK293 (assay: Cytotoxic Profiling of Annotated Libraries Using Quantitative High-Throughput Screening (AID 1296008; further: nearly all actives have a fitted effect of over 60% in size)). Settings: Five cell lines viability, CellTiter-Glo ATP luminescence, 48-72 h; max response: hits give low values.
In short: (§1)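 Cells exposed to compounds for 48 or 72 hr at 37 degrees Celsius. Viability read as ATP-coupled luminescence with CellTiter-Glo after 10 min at room temperature.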
On the % scale 0 is the no-effect control and ±100 the full control effect; potency means the concentration at half of the fitted maximal effect.

SMILES | Potency | max response
CO[C@H]1[C@H](O)[C@H](O[C@H]2CC[C@]3(C=O)C4CC[C@]5(C)[C@H](C6=CC(=O)OC6)CC[C@]5(O)C4CC[C@@H]3C2)O[C@@H](C)[C@@H]1O (some centres undefined) | 50.2 nM (active) | –
C[C@H]1O[C@@H](n2cnc3c(N)ncnc32)C[C@@H]1O | – | 0.909% (inactive)
CO[C@H]1[C@@H](O)[C@@H](C)O[C@@H](O[C@@H]2C=C3C(OC(C)=O)CC4(O)C(CC[C@]5(C)[C@@H](C6=CC(=O)OC6)CC[C@]45O)[C@@]3(C)CC2)[C@@H]1O (some centres undefined) | 86.2 nM (active) | –
CN(C)c1cc2c(cc1Sc1nc3c(N)nccc3n1CCNCC(C)(C)C)OCO2 | 580 nM (active) | –

Each compound was assayed on HaCat in the same assay as above. Settings: Five cell lines viability, CellTiter-Glo ATP luminescence, 48-72 h; max response: hits give low values.
In short: as §1

SMILES | max response | Potency
CCC(C)/C=C(C)/C=C/C1=CC2=C(Cl)C(=O)C(C)(OC(C)=O)C(=O)C2=CO1 (centres undefined) | -66.3% (inactive) | –
COC1CC(O[C@H]2CC[C@]3(C)C4CC[C@]5(C)[C@@H](C6=CC(=O)OC6)[C@@H](OC(C)=O)C[C@]5(O)C4CC[C@@H]3C2)OC(C)C1O (some centres undefined) | – | 796 nM (active)
C[C@H]1O[C@@H](O[C@H]2CC[C@]3(C=O)C4CC[C@]5(C)[C@@H](C6=CC(=O)OC6)CC[C@]5(O)[C@@H]4CC[C@]3(O)C2)C[C@@H](O)[C@@H]1O (some centres undefined) | – | 502 nM (active)
CC1=CC2OC3[C@H](O)C[C@@](C)([C@]34CO4)[C@@]2(CO)[C@H](O)C1=O (some centres undefined) | – | 14600 nM (active)
C=C1[C@@H](C)[C@H]2[C@H](Cc3ccccc3)NC(=O)[C@]23OC(=O)/C=C/C(=O)CCC[C@@H](C)C/C=C/[C@H]3[C@@H]1O | – | 20600 nM (active)

— PubChem BioAssay (NCATS)
